Measurements taken from the OligoGym collection.

Legend:
Assay in all cases: pooled miR-30 sensor sort-seq; sequence = guide strand
Conditions in all cases: shRNA
SLC30A10 = target: SLC30A10
SLC50A1 = target: SLC50A1
SLC7A11 = target: SLC7A11
SLC9A7 = target: SLC9A7
SLC9A5 = target: SLC9A5
SLCO4C1 = target: SLCO4C1
SLC9A10 = target: SLC9A10
SLMAP = target: SLMAP
SMAD4 = target: SMAD4
SMC2 = target: SMC2
SMC5 = target: SMC5
SMYD3 = target: SMYD3
SNX29 = target: SNX29
SQRDL = target: SQRDL
SRSF11 = target: SRSF11
Further: reference of the scale not given here.

Sequence: TTAGCTAGAAGTTCTAATCAGT
- sensor-assay potency score (higher = more potent) (SLC30A10): 0.384

Sequence: TTAGTTTGAATCACCTTAGCCA
- sensor-assay potency score (higher = more potent) (SLC50A1): 0.6

Sequence: TAATGGACCAAAGACTTCCAAA
- sensor-assay potency score (higher = more potent) (SLC7A11): -1.33

Sequence: ATAATTATCAGAATTGCTGTGA
- sensor-assay potency score (higher = more potent) (SLC7A11): 0.593

Sequence: TCGACTTCTTGATTCCACCGAC
- sensor-assay potency score (higher = more potent) (SLC9A7): 0.212

Sequence: TCTGTCTCTGAACTGTCGCTCT
- sensor-assay potency score (higher = more potent) (SLC9A5): 0.00832

Sequence: TTGTCTGTGATTAACACACCTT
- sensor-assay potency score (higher = more potent) (SLCO4C1): -0.412

Sequence: TACAACACCTGTAAATCCGCAG
- sensor-assay potency score (higher = more potent) (SLC9A7): -0.278

Sequence: TATATGATTCAGATACACCAGC
- sensor-assay potency score (higher = more potent) (SLCO4C1): -0.633

Sequence: TTAAGCAACAGGCCTGAACTGA
- sensor-assay potency score (higher = more potent) (SLC9A5): -1.07

Sequence: TAGTCTTTGGTCAAAATCCATA
- sensor-assay potency score (higher = more potent) (SLC9A10): -1.27

Sequence: TACAGTTGAACTTTGTCCCCAG
- sensor-assay potency score (higher = more potent) (SLC9A10): 0.193

Sequence: TAACTTTACAAGTAACACTTAT
- sensor-assay potency score (higher = more potent) (SLCO4C1): -0.974

Sequence: TAACATTTCTTTCTTCTTGAAT
- sensor-assay potency score (higher = more potent) (SLC9A10): -0.801

Sequence: TTCTCTGTCTCTGAACTGTCGC
- sensor-assay potency score (higher = more potent) (SLC9A5): -0.349

Sequence: TAAGACTTGAAAGCTGTCGTTG
- sensor-assay potency score (higher = more potent) (SLC9A7): 0.00174

Sequence: AAGGTCTAGACTTAGACCCAGA
- sensor-assay potency score (higher = more potent) (SLC9A5): -1.07

Sequence: TTGAACTGGATGCACCAGTGGG
- sensor-assay potency score (higher = more potent) (SLC9A5): -0.899

Sequence: TTTATCTGAGAGCTGTCCCATA
- sensor-assay potency score (higher = more potent) (SLC9A7): -0.106

Sequence: TACAAGTCCAGCCTGCTGCAAG
- sensor-assay potency score (higher = more potent) (SLC9A5): -0.602

Sequence: TTTTTCGTAACAGACAATCTTC
- sensor-assay potency score (higher = more potent) (SLC9A10): -0.245

Sequence: TCTTCTTTAAGCTGTATCCAGC
- sensor-assay potency score (higher = more potent) (SLC9A7): -0.509

Sequence: TTTGTAAATATGATTGTCCATA
- sensor-assay potency score (higher = more potent) (SLCO4C1): -1.19

Sequence: TTGAATAATATTATCACAGAAT
- sensor-assay potency score (higher = more potent) (SLCO4C1): -0.992

Sequence: TTACTTTCCGAGACAGGTGAAA
- sensor-assay potency score (higher = more potent) (SLC9A5): -0.787

Sequence: TAATATTCAAGTATGCTGCTTC
- sensor-assay potency score (higher = more potent) (SLCO4C1): 0.868

Sequence: TAGAGCGTGGATCAGAAGGTAG
- sensor-assay potency score (higher = more potent) (SLC9A5): -0.999

Sequence: TTCTGCTGGAAGACCTCCTTGT
- sensor-assay potency score (higher = more potent) (SLC9A5): 0.342

Sequence: TTAAGCAGTTTATCTCTCCTAT
- sensor-assay potency score (higher = more potent) (SLC9A10): -0.373

Sequence: TTGGTTATCGTACACCTGGGGA
- sensor-assay potency score (higher = more potent) (SLC9A7): -0.959

Sequence: TATGATTGACATCATCACCAAA
- sensor-assay potency score (higher = more potent) (SLC9A10): -0.934

Sequence: AAGTTGTCAAAGAACAGCCTGC
- sensor-assay potency score (higher = more potent) (SLC9A5): -0.191

Sequence: TAGTCTGTGTCAATTATCGGAA
- sensor-assay potency score (higher = more potent) (SLC9A10): -0.585

Sequence: TTGAAAGCTGTCGTTGTTGGGT
- sensor-assay potency score (higher = more potent) (SLC9A7): -0.0314

Sequence: TTTGGTAAACTTAGTCACGTTG
- sensor-assay potency score (higher = more potent) (SLC9A7): -0.343

Sequence: TTAAGCTGTATCCAGCATGAAA
- sensor-assay potency score (higher = more potent) (SLC9A7): -1.54

Sequence: TAATGAAGCATGAAACAGCAGT
- sensor-assay potency score (higher = more potent) (SLC9A7): -0.713

Sequence: TAGACTAATATATTTGTTCAGT
- sensor-assay potency score (higher = more potent) (SLCO4C1): -0.742

Sequence: TTGTCAAAGAACAGCCTGCTAG
- sensor-assay potency score (higher = more potent) (SLC9A5): -0.67

Sequence: TTATTTAAAAAGTATCACCTTA
- sensor-assay potency score (higher = more potent) (SLCO4C1): 0.0246

Sequence: TTTATGTTTAGGAACAAACTTT
- sensor-assay potency score (higher = more potent) (SLC9A10): -0.563

Sequence: TTCATTCTGGTCCTCTTCGGAG
- sensor-assay potency score (higher = more potent) (SLC9A7): -1.15

Sequence: TATCACAGCAGCTGTGTCCTGA
- sensor-assay potency score (higher = more potent) (SLC9A5): 0.318

Sequence: TATTCGAAGAACTTTCCGCTGA
- sensor-assay potency score (higher = more potent) (SLC9A7): 0.32

Sequence: TTAACTACAATACCTTGCGTGA
- sensor-assay potency score (higher = more potent) (SLCO4C1): -0.96

Sequence: TTGAACTTCAATACTTTTCCTA
- sensor-assay potency score (higher = more potent) (SLCO4C1): 0.743

Sequence: TATTCTTGTACTTCTGCTGTTT
- sensor-assay potency score (higher = more potent) (SLMAP): -0.0967

Sequence: TTCCAGGTGATACAACTCGTTC
- sensor-assay potency score (higher = more potent) (SMAD4): -1.63

Sequence: TTGTTTATTCTTTAATTCCTGT
- sensor-assay potency score (higher = more potent) (SMC2): -0.411

Sequence: TTACAATACATTATTAACTTAC
- sensor-assay potency score (higher = more potent) (SMAD4): -0.987

Sequence: TCTACCACCAATAACCACCTGC
- sensor-assay potency score (higher = more potent) (SMC2): 0.664

Sequence: TTGCATTGTTGAACATACCTTC
- sensor-assay potency score (higher = more potent) (SMC2): 0.529

Sequence: TTCATCTCTAGTACTTGTGATT
- sensor-assay potency score (higher = more potent) (SLMAP): -0.717

Sequence: TACTTTGGTATCTTCAGCCAGC
- sensor-assay potency score (higher = more potent) (SMC2): -0.418

Sequence: TTAACTTTGAGAACTTCTCTGC
- sensor-assay potency score (higher = more potent) (SMAD4): 0.783

Sequence: TTGATTTCATCAACTACTCTGA
- sensor-assay potency score (higher = more potent) (SMC5): 0.124

Sequence: TTCATTTACAGCTTCAAGCTGT
- sensor-assay potency score (higher = more potent) (SMC2): 0.444

Sequence: TAATTCTTCTTGTTGCTTGTGA
- sensor-assay potency score (higher = more potent) (SMC2): 0.551

Sequence: TTGAGTTCTTGAAACTTGGTTA
- sensor-assay potency score (higher = more potent) (SMC2): 0.137

Sequence: TTCTTAGCAACCAACCTTGTGC
- sensor-assay potency score (higher = more potent) (SMAD4): -0.338

Sequence: TTGTATTTTGTAGTCCACCATC
- sensor-assay potency score (higher = more potent) (SMAD4): -1.39

Sequence: TTTATTGTCACGAACCTCTTTG
- sensor-assay potency score (higher = more potent) (SMC5): -0.041

Sequence: TTGATCTAGTTCAACTTTCTTT
- sensor-assay potency score (higher = more potent) (SMC5): -0.0143

Sequence: TTCTGGTTTATATTCAACCAAG
- sensor-assay potency score (higher = more potent) (SMC2): -1.67

Sequence: TTACTTGTTGGTGTATTCGTAA
- sensor-assay potency score (higher = more potent) (SMAD4): -0.078

Sequence: TAATTCTCTTAATTCTTCCTGA
- sensor-assay potency score (higher = more potent) (SLMAP): 0.412

Sequence: TTAGCAACCAACCTTGTGCCTA
- sensor-assay potency score (higher = more potent) (SMAD4): -0.621

Sequence: TAACTCTGTACAAAGACCGCGT
- sensor-assay potency score (higher = more potent) (SMAD4): 0.679

Sequence: TTTGAATTGAATGTCCTTCAGT
- sensor-assay potency score (higher = more potent) (SMAD4): -0.388

Sequence: TAAATCTAAATGTCGCTTCCGT
- sensor-assay potency score (higher = more potent) (SMC5): 0.849

Sequence: TTTCCTTTCTATAACATCTTGC
- sensor-assay potency score (higher = more potent) (SMC5): 0.304

Sequence: TTTAATGTTATAAATAATCTGG
- sensor-assay potency score (higher = more potent) (SLMAP): -0.423

Sequence: TAGAATGATATACATATCGATG
- sensor-assay potency score (higher = more potent) (SMAD4): -1.35

Sequence: TTTTTGTATTCATACATCCTGG
- sensor-assay potency score (higher = more potent) (SMC2): -0.581

Sequence: TAAGAGTCTATCTTCATCTATT
- sensor-assay potency score (higher = more potent) (SLMAP): -0.538

Sequence: TTCTATTCCAGTTCTTCTCTGG
- sensor-assay potency score (higher = more potent) (SMC2): 0.3

Sequence: TACATTCCAACTGCACACCTTT
- sensor-assay potency score (higher = more potent) (SMAD4): -0.752

Sequence: TTCTATAACATCTTGCTTCTGT
- sensor-assay potency score (higher = more potent) (SMC5): 0.581

Sequence: TTAGGTAGAGTGACGCTGCTTT
- sensor-assay potency score (higher = more potent) (SMAD4): 0.626

Sequence: TTGAAGATAAAACTTGCCCGTC
- sensor-assay potency score (higher = more potent) (SLMAP): 0.116

Sequence: TATAAATCTGTTTTAATCGGGT
- sensor-assay potency score (higher = more potent) (SMC5): -0.0428

Sequence: TTCTCTTTTTGTATATTCCTGA
- sensor-assay potency score (higher = more potent) (SMC5): -0.0732

Sequence: TTCTAGAGCTTCTTGATCCTTC
- sensor-assay potency score (higher = more potent) (SMC2): 0.175

Sequence: TAACTTTCCGTGTATTCTCTGT
- sensor-assay potency score (higher = more potent) (SLMAP): -0.472

Sequence: TTCACTGTCCTTCTCCTCCCGG
- sensor-assay potency score (higher = more potent) (SLMAP): -0.623

Sequence: TTTGATTCTCAGTTCATCCTGA
- sensor-assay potency score (higher = more potent) (SMC2): 0.766

Sequence: TTTACCTACACAAACACGGAAC
- sensor-assay potency score (higher = more potent) (SMYD3): -0.662

Sequence: TTGACCTTCTCTTTTCAGCATC
- sensor-assay potency score (higher = more potent) (SNX29): -0.863

Sequence: ATAGGTTCCAAGTCCTTCGTGC
- sensor-assay potency score (higher = more potent) (SQRDL): 0.618

Sequence: TCTTCTTGCTTGTTGATCGTTC
- sensor-assay potency score (higher = more potent) (SRSF11): 0.0447
